This is an account of results in PubChem BioAssay AID1851 (National Center for Advancing Translational Sciences (NCATS), 2009).

In all, about 16,000 compounds went through this assay and about 4,000 (25%) were called active. Not shown: some 26% with an inconclusive outcome. Not all results are given here. Unmarked numbers belong to inactive results. The call rests on the fitted dose curve; in most records, active means well fitted curve in the direction sought with a large enough effect; inconclusive means small, poorly fitted or top-dose-only effect, or effect the other way; inactive means no such curve, though single readings can be large or run the other way.
On the % scale 0 is the no-effect control and ±100 the full control effect.

Chain of Cytochrome P450 2C9 (Homo sapiens) (P11712 whole entry, looked up): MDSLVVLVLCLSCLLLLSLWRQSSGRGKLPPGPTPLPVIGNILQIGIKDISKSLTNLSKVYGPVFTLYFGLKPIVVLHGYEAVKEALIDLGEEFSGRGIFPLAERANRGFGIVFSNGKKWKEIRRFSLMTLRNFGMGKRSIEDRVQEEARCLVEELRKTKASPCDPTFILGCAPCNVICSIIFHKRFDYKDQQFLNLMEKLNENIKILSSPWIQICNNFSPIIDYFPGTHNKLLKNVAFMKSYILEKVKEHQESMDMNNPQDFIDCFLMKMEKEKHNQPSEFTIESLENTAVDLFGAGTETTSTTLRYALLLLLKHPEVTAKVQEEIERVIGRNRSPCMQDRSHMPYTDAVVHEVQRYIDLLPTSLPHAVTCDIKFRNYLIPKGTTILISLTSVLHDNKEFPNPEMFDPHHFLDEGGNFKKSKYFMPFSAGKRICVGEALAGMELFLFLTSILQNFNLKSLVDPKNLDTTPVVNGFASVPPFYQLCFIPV

The experiment concerns the target Cytochrome P450 2C9 (Homo sapiens) (UniProt P11712). The experiment can be described thus: Cytochrome panel assay with activity outcomes. The following applies: recombinant CYP, pro-luciferin dealkylation, luminescence, p450-cyp2c9; series mostly up to 57.1 µM.
Consider `Cc1cccc(CNc2cc(-c3cccc(C#N)c3)ncn2)c1`, for which the activity, negative = inhibition is 3.34% [at 2.29 µM].
As usually defined, the AC50 is the concentration giving half of the maximal activity seen. On to `CCCC(=O)NCCc1c2n(c3ccc(OC)cc13)Cc1ccccc1-2`, for which the AC50 was 1.26 µM (active).
For the molecule `CN1CC[C@@]2(CCCN(C(=O)c3cccn3C)C2)C1`, the AC50 result is “inactive”.
Turning to `NC(=O)/C(=N\O)c1ccccc1`, the AC50 entry is “inactive”.
On to `COc1c(O[C@H]2O[C@@H](CO)[C@@H](O)[C@@H](O)[C@@H]2O)cc2c(c1OC)-c1ccc(SC)c(=O)cc1[C@H](NC(C)=O)CC2`, for which the activity, negative = inhibition was -8.94% [at 25.6 µM].
As for `O=C(N/N=C1/C[C@@H](O)[C@@H](O)[C@@H]2[C@H]3C(=O)N(c4ccc(F)cc4F)C(=O)[C@@H]3CC[C@@H]12)OCc1ccccc1`, the activity, negative = inhibition was -1.14% [at 11.4 µM].
Regarding `COc1cccc(Nc2ncc3nc(-c4ccc(Cl)cc4)c(=O)n(CCC#N)c3n2)c1`, the AC50 result was “inactive”.
Take `N#Cc1cccc(-c2nc(N3CCNCC3)c3ccccc3n2)c1`: the activity, negative = inhibition is 11.8% [at 2.29 µM].
`c1ccc(Nc2nc(-c3ccoc3)nc3ccccc23)cc1`: the activity, negative = inhibition was -10.3% [at 2.29 µM].
Take `CNc1ncnc2ccc(-c3ccccc3C#N)cc12`: the activity, negative = inhibition was -10.6% [at 2.29 µM].
In the case of `COCCn1c(=O)cnc2cnc(Nc3ccccc3)nc21`, the AC50 entry was “inactive”.
For `CC(C)Oc1ccc2ccccc2c1C=O`, the AC50 is 10 µM (active).
For the molecule `COC(=O)N1CCC2(CCCN(Cc3ccccc3OC)C2)CC1`, the AC50 result was “inactive”.
In the case of `COc1ccccc1-c1nccc(-n2ccnc2)n1`, the activity, negative = inhibition was 6.88% [at 2.29 µM].
With `OC[C@@H](O)[C@@H](O)[C@@H](O)[C@@H](O)c1nc2ccc(Cl)cc2[nH]1`, the activity, negative = inhibition was -5.01% [at 11.4 µM].
In the case of `O[C@H](CN1CCN(c2cccc(Cl)c2)CC1)C(c1ccccc1)c1ccccc1`, the AC50 entry is “inactive”.
Turning to `Brc1ccc(-c2csc(N3CCC(c4ccccc4)C3)n2)cc1` (configuration not stated), the AC50 is 10 µM (active).
As for `CCC/C=C(\CCC)C(NS(C)(=O)=O)c1ccccc1` (configuration not stated), the AC50 entry is “inactive”.
Same read-out and setting: to `O=C(c1ccco1)N1CCC[C@@]2(CCN(c3ccccc3)C2)C1` belongs “inactive”; to `CN(C)c1ccc(N=C/C=C2\N(C)c3ccccc3C2(C)C)cc1`, “inactive”; to `CNC(=S)Nc1ccc2nc(C)c(C)nc2c1`, “inactive”.
For the molecule `COCCNC(=O)c1ccc2c(c1)nc(C)n2-c1cc(OC)c(OC)c(OC)c1`, the AC50 result is “inactive”.
Regarding `CC(=O)NCCNc1cc(-c2ccccc2CN(C)C)ncn1`, the activity, negative = inhibition is 10% [at 2.29 µM].
Turning to `CCNc1ncc2nc(-c3ccc(F)cc3)c(=O)n(C)c2n1`, the AC50 entry is “inactive”.
As to `Cc1[nH]n2c(=O)c(C#N)c(-c3ccccc3)nc2c1-c1ccccc1`, the AC50 was 11.2 µM (active).
The same measure, in the same setting: to `CCOc1ccc(-c2nnn(CC(=O)Nc3cc(OC)ccc3OC)n2)cc1OCC` belongs “inactive”.
As to `O=C(c1ccc(C(F)(F)F)cc1)c1c[nH]c(C(=O)NCCCn2ccnc2)c1`, the AC50 was 1.12 µM (active).
With `C[C@H](NC[C@H](O)CP(=O)(O)CC1CCCCC1)c1ccc(Cl)c(Cl)c1`, the AC50 result is “inactive”.
Take `NS(=O)(=O)c1cc2c(cc1Cl)=NC(CCC(=O)O)=NS=2(=O)O`: the activity, negative = inhibition was 3.24% [at 11.4 µM].
As for `O=C(CSc1nc2ccccc2c2ccccc12)c1ccccc1`, the activity, negative = inhibition was -1.33% [at 11.4 µM].
`O=C(c1ccco1)N1CCC2(CCN(Cc3ccccc3)CC2)CC1`: the AC50 entry is “inactive”.
Turning to `CN1CCN(CCCNC(=O)c2ccc(CSCc3cccc(Cl)c3)o2)CC1`, the AC50 entry was “inactive”.
Same read-out and setting: with `CCN(C(=O)Cn1c(=O)oc2ccccc21)c1cccc(C(F)(F)F)c1` the entry was “inactive”.
Consider `O=C(c1ccccc1)N1CCSC1=S`, for which the AC50 entry was “inactive”.
Regarding `Cc1ccc(C(=O)O/N=C\c2ccc(N3CCCCC3)c([N+](=O)[O-])c2)cc1`, the AC50 is 2.24 µM (active).
Consider `CCC(C)(C)NC(=O)c1ccc2c(c1)N(CC(=O)OC)C(=O)C(C)(C)O2`, for which the AC50 was 28.2 µM (active).
With `COc1ccc(NC(=O)N2CCCC3(CCN(C(=O)c4cnccn4)CC3)C2)cc1`, the AC50 result was “inactive”.
Same read-out and setting: to `COc1cccc(C2C3(C#N)C(N)=NC(OC)(OC)C23C#N)c1` (configuration not stated) belongs “inactive”.
The same measure, in the same setting: to `COc1ccc(OC)c2[nH]c(=O)c(CCNS(=O)(=O)c3ccc(C)cc3)cc12` belongs 3.55 µM (active).
The same measure, in the same setting: to `CCOC(=O)c1sc2c(c1C)c(=O)c(C(=O)OCC)cn2CC` belongs “inactive”.
Turning to `CN(Cc1ccco1)c1nc(-c2ccoc2)nc2ccccc12`, the activity, negative = inhibition is -3.83% [at 2.29 µM].
Turning to `COc1ccccc1-c1nccc(NCc2cnc(C)cn2)n1`, the activity, negative = inhibition was 19.3% [at 2.29 µM].
Turning to `CS(=O)(=O)N1CCC2(CCN(C(c3ccccc3)c3ccccc3)CC2)CC1`, the AC50 result was “inactive”.
In the case of `Cc1cc(Oc2ccc(-c3ccccc3)cc2)nc(N2CCOCC2)n1`, the AC50 is 3.98 µM (active).
As for `COc1cccc(/C=N/NC(=O)c2cccc([N+](=O)[O-])c2)c1OS(=O)(=O)c1ccc(C)cc1`, the AC50 was 3.55 µM (active).
Turning to `O=C1CC[C@](CCc2nc3ccccc3[nH]2)(c2ccccc2)C(=O)N1`, the activity, negative = inhibition is -12.8% [at 11.4 µM].
As to `COc1cc(C(=O)NC(=S)Nc2cccc(-c3cc4ccccc4oc3=O)c2)cc(OC)c1OC`, the AC50 is 3.55 µM (active).
Turning to `CC(=O)Oc1cc(C(C)C)c(OCCN(C)C)cc1C`, the AC50 entry is “inactive”.
As to `COCOc1ccc(Br)cc1C(=O)[C@H]1O[C@H]1c1cccc(OC)c1`, the activity, negative = inhibition is 8.38% [at 11.4 µM].
As for `Cc1cc(Cl)nc(NC(=O)CSc2ccc(Cl)cc2)n1`, the activity, negative = inhibition was -1.09% [at 11.4 µM].
With `N#Cc1ccc(CN2CC3(CCN(C(=O)c4cc(C(F)(F)F)cc(C(F)(F)F)c4)CC3)C2)cc1`, the AC50 entry was “inactive”.
Still for that read-out and setting: to `Cn1cc(-c2nc3cnc(N4CCNCC4)nc3n(-c3ccccc3)c2=O)c2ccccc21` belongs “inactive”.
For the molecule `O=c1c(-c2ccc(F)cc2)nc2cnc(N3CCNCC3)nc2n1C1CC1`, the AC50 is 1 µM (active).
Turning to `COc1ccc(C(=O)N2CCC[C@@]3(CCN(C(=O)Nc4ccccc4)C3)C2)cc1`, the AC50 entry was “inactive”.
For the molecule `O=C(CSCC(=O)OCn1nnc2ccccc2c1=O)Nc1ccc(Cl)cc1`, the AC50 is 12.6 µM (active).
With `CN(C)c1nc(NCc2ccccc2)nc(N/N=C/c2ccc(Cl)cc2Cl)n1`, the AC50 result was “inactive”.
For the molecule `COCCn1c(=O)c(-c2ccc(Cl)cc2)nc2cnc(N(C)C)nc21`, the AC50 entry is “inactive”.
`CC1(C)O[C@@H]2C[C@H]3[C@H]4C[C@H](F)C5=CC(=O)C=C[C@@]5(C)[C@@H]4[C@H](O)C[C@]3(C)[C@]2(C(=O)CO)O1`: the activity, negative = inhibition is -11.4% [at 25.6 µM].
Consider `O=S(=O)(N/N=C\c1cn(-c2ccccc2)nc1-c1ccccc1)c1ccccc1`, for which the AC50 is 4.47 µM (active).
For the molecule `CCN(CC)S(=O)(=O)c1ccc(OC)c(NC(=O)CSc2ccccc2)c1`, the AC50 is 2.51 µM (active).
Same read-out and setting: to `Cc1ccccc1C(=O)c1cccn1CC(=O)NCc1ccco1` belongs “inactive”; to `COc1ccc(OC)c(C2CC(=O)C3=C(C2)NC(=O)CC3c2ccc(O)c(OC)c2)c1` (configuration not stated), 11.2 µM (active).
Turning to `C[C@@]12CCC(=O)C=C1CC[C@@H]1[C@@H]2[C@H](O)C[C@]2(C)[C@@H]1CC[C@]2(O)C(=O)CO`, the activity, negative = inhibition is -1.37% [at 25.6 µM].
On to `Cc1ccc(CSc2nnc3c(n2)OC2(Nc4ccccc4-3)C(=O)Nc3ccc(F)cc32)cc1` (configuration not stated), for which the AC50 is 8.91 µM (active).
For `COC(=O)[C@@]1(Cc2ccc(F)cc2)[C@H]2c3cc(C(=O)N(C)C)n(Cc4c(CO)[nH]cc(C)c4=O)c3C[C@H]2CN1C(=O)c1ccccc1`, the AC50 was 10 µM (active).
For `CN(C)c1ncc2nc(-c3ccc(Cl)cc3)c(=O)n(C)c2n1`, the AC50 entry is “inactive”.
Consider `O=C(NCc1nc2ccccc2[nH]1)[C@H]1C[C@@H]1[C@H](NP(=O)(c1ccccc1)c1ccccc1)c1ccccc1`, for which the AC50 is 12.6 µM (active).
As for `CN(C)CC/C=C1\c2ccccc2COc2ccccc21`, the AC50 result is “inactive”.
Regarding `Nc1ncnc(N(c2ccccc2)C2CCCCC2)c1[N+](=O)[O-]`, the AC50 result was “inactive”.
`CCN(CC)CCCN(Cc1cc2ccc(C)c(C)c2[nH]c1=O)C(=O)NC1CCCCC1`: the AC50 result is “inactive”.
Take `C[C@@H](C[N+](C)(C)C)OC(N)=O`: the AC50 entry was “inactive”.
Same read-out and setting: to `Cc1n[nH]c(=O)n1-c1cccc(C(F)(F)F)c1` belongs “inactive”; to `Cc1cccc2nc(C(F)(F)F)nc(=O)n12`, “inactive”; to `C=CCn1c(SCC)nc2sc3c(c2c1=O)CCc1ccccc1-3`, 10 µM (active).
As for `CCOC(=O)c1cnn(-c2nc(-c3ccc(F)cc3)cs2)c1C(F)(F)F`, the AC50 was 12.6 µM (active).
For `O=C(Cc1cccs1)N1CCC(c2nc3c(nnn3Cc3ccccc3Cl)c(=O)[nH]2)CC1`, the AC50 was 0.224 µM (active).
Consider `CCN(CC)c1ccc(N2C(=O)/C(=C/c3cccnc3)SC2=S)cc1`, for which the AC50 entry is “inactive”.
In the case of `C[N+](C)([O-])CCC=C1c2ccccc2CCc2ccccc21`, the activity, negative = inhibition is -29.7% [at 11.4 µM].
Regarding `N#CC(c1ccc(Cl)cc1)c1nc2ccccc2nc1C(F)(F)F` (configuration not stated), the AC50 is 1.41 µM (active).
Consider `Cc1cccc(NC(=O)CSc2nc(COc3ccccc3)nc3ccccc23)c1C`, for which the AC50 was 0.631 µM (active).
Consider `CCOc1ccc(NC(=S)N(Cc2ccc(N(C)C)cc2)Cc2ccco2)cc1`, for which the AC50 was 1 µM (active).
Consider `CNc1ccnc(-c2ccccc2CN(C)C)n1`, for which the activity, negative = inhibition was 0.444% [at 2.29 µM].
Consider `CCOC(=O)c1c(NC(=O)C2C3CCC(O3)C2C(=O)O)sc(C)c1-c1ccc(C)cc1` (configuration not stated), for which the AC50 result is “inactive”.
In the case of `Cc1ccsc1/C=C1/SC(=O)N(CC(=O)N2CCOCC2)C1=O`, the AC50 result was “inactive”.
As for `C[C@]12CC[C@H]3c4ccc(O)cc4CC[C@@H]3[C@H]1C/C(=N/O)[C@H]2O`, the activity, negative = inhibition was 21.3% [at 11.4 µM].
For the molecule `NCCCCNS(=O)(=O)c1ccc2c(Cl)cccc2c1`, the AC50 was 2 µM (active).
As for `CCCCN1C(=O)NC(NC(=O)c2ccco2)(C(F)(F)F)C1=O` (configuration not stated), the concentration at half-maximal activity (AC50) was 12.6 µM (active).
